{
  "source": "PubChem BioAssay AID2013",
  "about": "(Sanford-Burnham Center for Chemical Genomics, 2009)",
  "note": "About 370 (0.13%) of roughly 290,000 compounds were called active. Shown is part of a subset that was picked to be rich in actives. Results with a measured potency or affinity are listed apart. A number with no mark means an inactive call.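 How the source made its calls: active means spots per cell inhibited over 60%, with over 100 cells counted and total cytoplasm intensity under 500,000; inconclusive means wells with under 100 cells, flagged as likely toxic; inactive means the rest.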",
  "data": [
    {"biological_target": "G-protein coupled receptor 55 (Homo sapiens) (UniProt Q9Y2T6)", "sequence (Q9Y2T6 whole entry, looked up)": "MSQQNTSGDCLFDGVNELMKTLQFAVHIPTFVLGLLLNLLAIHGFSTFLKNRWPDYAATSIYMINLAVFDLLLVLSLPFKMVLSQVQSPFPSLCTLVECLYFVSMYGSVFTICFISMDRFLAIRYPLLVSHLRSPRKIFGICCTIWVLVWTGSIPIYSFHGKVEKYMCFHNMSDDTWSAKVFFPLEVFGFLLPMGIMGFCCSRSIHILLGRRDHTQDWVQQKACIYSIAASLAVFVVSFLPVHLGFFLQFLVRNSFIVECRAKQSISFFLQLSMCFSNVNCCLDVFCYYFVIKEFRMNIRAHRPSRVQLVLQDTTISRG", "assay": "GPR55 antagonists blocking LPI-driven arrestin recruitment, primary screen, imaging, U2OS, beta-arrestin-GFP, LPI agonist (AID 2013);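 further: U2OS cells stably carrying GPR55 and arrestin-GFP stimulated by 5 µM LPI near EC80; imaged beta-arrestin-GFP aggregate spots per cell after agonist stimulation; plate controls were LPI-stimulated DMSO wells for no effect and DMSO wells without LPI for full effect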", "details": "U2OS GPR55 beta-arrestin-GFP translocation imaging, LPI antagonism; at 10 µM; active compounds read high", "values": [
      {"smiles": "C=CCc1c(C)nc(-c2ccccc2)nc1N/N=C(\\C)c1ccccc1", "inhibition": "8.1%"},
      {"smiles": "CCc1nnc(NS(=O)(=O)c2ccc(NC(=O)/C=C/c3ccc(F)cc3)cc2)s1", "inhibition": "1.5%"},
      {"smiles": "CC(C)(C)c1nn(-c2ccccc2)c2[nH]c(=O)c(CNCc3ccco3)cc12", "inhibition": "39.5%"},
      {"smiles": "CCOC(=O)c1c(CN(C)C)n(-c2ccc(C)cc2)c2cc(Br)c(O)cc12", "inhibition": "-0.7%"},
      {"smiles": "c1ccc(-c2ccc(-c3nccc4ccccc34)[nH]2)cc1", "inhibition": "36%"},
      {"smiles": "CCN1C(=O)N(CC)C(O)(c2ccccc2)C1(O)c1ccccc1", "note": "(stereo unspecified)", "inhibition": "14.2%"},
      {"smiles": "CNS(=O)(=O)c1ccc(Oc2ccc(S(=O)(=O)NC)cc2)cc1", "inhibition": "19%"},
      {"smiles": "Cc1ccc(Cc2cnc(N3C(=N)SC(C)C3=O)s2)cc1", "note": "(stereo unspecified)", "inhibition": "16.2%"},
      {"smiles": "Cc1cc(NS(=O)(=O)c2ccc(NC(=O)C(C)Oc3ccc(C(C)C)cc3)cc2)no1", "note": "(stereo unspecified)", "inhibition": "-4.7%"},
      {"smiles": "COc1ccc(C(C(=O)NCCC(C)C)N(CCCO)C(=O)c2snc(C(N)=O)c2N)cc1OC", "note": "(stereo unspecified)", "inhibition": "5%"},
      {"smiles": "CCn1cnc2c1c(=O)n(Cc1ccc(C(=O)OC)cc1)c(=O)n2Cc1ccccc1", "inhibition": "6%"},
      {"smiles": "Cc1cc(C)cc(NC2=C(N)C(=O)c3ccccc3C2=O)c1", "inhibition": "6.8%"},
      {"smiles": "Cn1c(=O)c(C(=O)NCCc2ccccc2)c(O)c2ccccc21", "inhibition": "11.2%"},
      {"smiles": "COC(CNC(=O)c1ccc(CS(=O)(=O)c2ccc(Br)cc2)o1)OC", "inhibition": "-14.8%"},
      {"smiles": "COC(=O)C1=CC(C(=O)c2cccs2)=NN(c2ccc(OC)cc2)C1C(=O)OC", "note": "(stereo unspecified)", "inhibition": "7.5%"},
      {"smiles": "Cc1ccc2cccc(Oc3ncnc4scc(-c5ccccc5)c34)c2n1", "inhibition": "77.9% (active)"},
      {"smiles": "CC1=CC(=C(C#N)C#N)C=C(C)N1CCN1CCN(C(=O)Nc2cccc(Cl)c2)CC1", "inhibition": "3.5%"},
      {"smiles": "O=C1/C(=C/c2ccc([N+](=O)[O-])cc2)C=C(c2ccccc2)N1c1ccccc1", "inhibition": "25.9%"},
      {"smiles": "O=C(/C=C/c1ccc(S(=O)(=O)N2CCOCC2)cc1)N1CCN(c2ccccc2)CC1", "inhibition": "-10.2%"},
      {"smiles": "CC(C)C(=O)Nc1ccc2c(c1)nc(CCN1CCCCC1)n2C", "inhibition": "-5.6%"},
      {"smiles": "CCOC(=O)C1=C(C)NC(C)=C(C(=O)OCC)C1c1ccc(C)o1", "inhibition": "10.1%"},
      {"smiles": "COc1ccc(Oc2c(-c3ccc(O)cc3O)n[nH]c2C)cc1", "inhibition": "11%"},
      {"smiles": "CCOC(=O)C(C)(C)N(Cc1cccc(C)c1)S(=O)(=O)c1ccc(Cl)c([N+](=O)[O-])c1", "inhibition": "73.8% (active)"},
      {"smiles": "C=CCN(c1ccccc1)S(=O)(=O)c1c(C)[nH]c(=O)[nH]c1=O", "inhibition": "0.3%"},
      {"smiles": "CCCCn1c(-c2nn(C)cc2Cl)n[nH]c1=S", "inhibition": "2.5%"},
      {"smiles": "O=C1CSC(c2cccc(Cl)c2Cl)N1c1ccccn1", "note": "(stereo unspecified)", "inhibition": "13%"},
      {"smiles": "CC(=O)Nc1nc(-c2ccc(Cl)cc2)ns1", "inhibition": "9.6%"},
      {"smiles": "CCCCC1(CC(=O)OC)C(=O)N(c2ccccc2)N(c2ccccc2)C1=O", "inhibition": "-3.2%"},
      {"smiles": "O=C(COc1cccc(C(F)(F)F)c1)N1CCN(c2ccc(O)cc2)CC1", "inhibition": "-7.2%"},
      {"smiles": "Cc1cc(C)c(NC(=O)c2ccccc2C(=O)c2ccccc2)c(C)c1", "inhibition": "10.3%"},
      {"smiles": "COc1ccc(C(=O)N2N=C(c3cccs3)CC2c2ccccc2O)cc1", "note": "(stereo unspecified)", "inhibition": "54.1%"},
      {"smiles": "CCOc1ccc(NCc2cc3c(C(C)(C)C)nn(-c4ccccc4)c3[nH]c2=O)cc1", "inhibition": "19.3%"},
      {"smiles": "COc1ccc(-c2n[nH]c(C)c2-c2ccc(Cl)cc2)c(O)c1", "inhibition": "12.3%"},
      {"smiles": "Cc1[nH]c2ccccc2c1C(=O)C(=O)N1CCN(C)CC1", "inhibition": "8.2%"},
      {"smiles": "CCCCC1(CC(=O)OCC)C(=O)N(c2ccccc2)N(c2ccccc2)C1=O", "inhibition": "17.5%"},
      {"smiles": "CCN(Cc1ccccc1)C(=O)CCCOc1ccccc1", "inhibition": "-2%"},
      {"smiles": "COc1ccc(NC(=O)CCCn2c(=O)[nH]c3ccccc3c2=O)cc1", "inhibition": "27.9%"},
      {"smiles": "CC(=O)Nc1ccc(S(=O)(=O)NCCC(=O)N2CCc3ccccc32)cc1", "inhibition": "2.8%"},
      {"smiles": "CSc1nsc(SC)c1NC(=O)N1CCCCC1", "inhibition": "3.9%"},
      {"smiles": "COc1ccc(-n2ncc3c(=O)n(CC(=O)Nc4ccc5c(c4)OCCO5)cnc32)cc1", "inhibition": "0.6%"},
      {"smiles": "Cc1ccc(Cn2c(=N)n(CC(=O)c3ccc([N+](=O)[O-])cc3)c3ccccc32)cc1", "inhibition": "44.2%"},
      {"smiles": "O=C(N/N=C/c1cccn1-c1ccc([N+](=O)[O-])cc1)C(O)c1ccccc1", "note": "(stereo unspecified)", "inhibition": "16.8%"},
      {"smiles": "COc1ccccc1NS(=O)(=O)c1cc(N)ccc1N1CCCCC1", "inhibition": "-8.3%"},
      {"smiles": "CC(NC(=O)CCCCCNC(=O)N1CCn2c1nc1ccccc12)c1ccccc1", "note": "(stereo unspecified)", "inhibition": "2.2%"},
      {"smiles": "O=C(CC12CC3CC(CC(C3)C1)C2)NCc1ccco1", "inhibition": "11.3%"},
      {"smiles": "N=c1n(CC(=O)c2ccc([N+](=O)[O-])cc2)c2ccccc2n1Cc1ccccc1", "inhibition": "64.5% (active)"},
      {"smiles": "CC(C)(C)c1csc(NC(=O)CSc2nc3ccccc3c(=O)[nH]2)n1", "inhibition": "-12.6%"},
      {"smiles": "CCCN1Cc2cccc(C(=O)N3CCN(c4ccc(F)cc4)CC3)c2C1=O", "inhibition": "2.2%"},
      {"smiles": "Clc1ccc(-c2nnnn2-c2ccc(Cl)cc2)cc1", "inhibition": "7.1%"},
      {"smiles": "O=C1/C(=C/c2ccc([N+](=O)[O-])cc2)CCc2ccccc21", "inhibition": "6.9%"},
      {"smiles": "O=C(COc1cccc2cccnc12)N/N=C1\\SCC(=O)N1CCc1ccccc1", "inhibition": "14.1%"},
      {"smiles": "Oc1ccccc1/C=N/n1cnnc1", "inhibition": "-8.4%"},
      {"smiles": "CC1(c2ccccc2)CC(C)(C)N(C(=O)c2cc([N+](=O)[O-])cc([N+](=O)[O-])c2)c2ccccc21", "note": "(stereo unspecified)", "inhibition": "64.4% (active)"},
      {"smiles": "CC(C)CC(=O)Nc1ccccc1Oc1ccccc1", "inhibition": "-0.5%"},
      {"smiles": "COC(=O)C1=C(C)N(Cc2ccccc2)C(=NCCCCO)N[C@H]1c1ccccc1", "inhibition": "-6.4%"},
      {"smiles": "Cc1ccc(S(=O)(=O)NCCc2nnc3ccc(SCC(=O)Nc4nc5ccccc5s4)nn23)cc1", "inhibition": "-1.2%"},
      {"smiles": "Cc1ccc(/C=C2/NC(=O)N(Cc3ccccc3F)C2=O)o1", "inhibition": "-7.6%"},
      {"smiles": "Cn1cccc1/C=N/N1CCN(Cc2ccccc2Cl)CC1", "inhibition": "-2.2%"},
      {"smiles": "COc1ccc(-n2cc3c(-c4cccc(Br)c4)nnc(C)c3n2)cc1", "inhibition": "45.1%"},
      {"smiles": "Cc1[nH]c(C)c(S(=O)(=O)N2CCCCC2)c1C(=O)N1CCCCC1", "inhibition": "29.6%"},
      {"smiles": "Cc1cccc(C2(c3cccc(C)c3)OC(=O)c3ccccc32)c1", "inhibition": "10.5%"},
      {"smiles": "O=S(=O)(c1ccc(F)cc1)N1CCCc2ccccc21", "inhibition": "93.9% (active)"},
      {"smiles": "Cc1ccc(-c2cc(C(=O)Nc3ccc(S(=O)(=O)Nc4onc(C)c4C)cc3)c3ccccc3n2)cc1", "inhibition": "-14.3%"},
      {"smiles": "Cc1[nH]c2ccccc2c1C(=O)CSc1nc2ccccc2c(=O)n1CCCN1CCOCC1", "inhibition": "-7.3%"},
      {"smiles": "CCC(NS(=O)(=O)c1ccc2c(c1)NC(=O)C(C)C(=O)N2)c1cccs1", "note": "(stereo unspecified)", "inhibition": "1%"},
      {"smiles": "O=Cc1cn(CC(=O)N2CCOCC2)c2ccccc12", "inhibition": "6.5%"},
      {"smiles": "Cc1ccc(NC(=O)COC(=O)C2CC3C=CC2C3)cc1S(=O)(=O)N1CCCCC1", "note": "(stereo unspecified)", "inhibition": "64.8% (active)"},
      {"smiles": "CCCCN(C(=O)CCCc1nc2ccccc2c(=O)[nH]1)c1c(N)n(CCCC)c(=O)[nH]c1=O", "inhibition": "21.5%"},
      {"smiles": "CC(C)(C)c1ccc(C(=O)Nc2ccc(O)c3c(=O)cc(-c4ccccc4Cl)oc23)cc1", "inhibition": "18.3%"},
      {"smiles": "COc1ccc(C)cc1NS(=O)(=O)c1cn(C)nc1C", "inhibition": "3.9%"},
      {"smiles": "Cc1c([C@H]2[C@@H](CC#N)C2(C)C)c2ccccc2n1C", "inhibition": "-0.3%"},
      {"smiles": "O=C(NC12CC3CC(CC(C3)C1)C2)c1ccc([N+](=O)[O-])o1", "inhibition": "1.3%"},
      {"smiles": "Cc1[nH]nc(SCC(=O)N2CCCCC2)c1[N+](=O)[O-]", "inhibition": "-23.3%"},
      {"smiles": "COc1ccc(C)cc1NC(=O)CCNS(=O)(=O)c1cccc2nonc12", "inhibition": "6.9%"},
      {"smiles": "N#CC(C#N)=C1C=C2C=C(N3CCCCCC3)CCC2CC1", "note": "(stereo unspecified)", "inhibition": "23.3%"},
      {"smiles": "CC1=NN(c2cccc(C(=O)O)c2)C(=O)/C1=C\\C=C\\c1ccco1", "inhibition": "10.3%"},
      {"smiles": "CCc1nonc1NC(=O)c1oc2ccccc2c1C", "inhibition": "10%"},
      {"smiles": "N=c1c2c(ncn1Cc1ccco1)Oc1c(ccc3ccccc13)C2c1ccccc1", "note": "(stereo unspecified)", "inhibition": "65.9% (active)"},
      {"smiles": "Cc1nc2ccc(S(=O)(=O)N3CCCCC3)cc2s1", "inhibition": "-5.9%"},
      {"smiles": "c1ccc(CN2CCC(Nc3nc(-c4ccccc4)nc4ccccc34)CC2)cc1", "inhibition": "31%"},
      {"smiles": "OCCNc1nc(NCc2ccccc2)c2ccccc2n1", "inhibition": "-6.4%"},
      {"smiles": "CCOCc1nnc(NC(=O)c2cc(OC)c(OC)cc2[N+](=O)[O-])s1", "inhibition": "1.7%"},
      {"smiles": "COc1ccc(C2CC(=O)c3cnn(-c4nc(C)cc(C)n4)c3C2)cc1OC", "note": "(stereo unspecified)", "inhibition": "6.6%"},
      {"smiles": "CC1=CC(c2ccc(Cl)cc2)n2nc(NC(=O)c3ccccc3)nc2N1", "note": "(stereo unspecified)", "inhibition": "5.1%"},
      {"smiles": "S=c1[nH]nc(CCc2ccc(Cl)cc2)o1", "inhibition": "9.7%"},
      {"smiles": "c1ccc2c(c1)OCC(c1csc3ncnc(N4CCOCC4)c13)O2", "note": "(stereo unspecified)", "inhibition": "18.5%"},
      {"smiles": "S=C(Nc1ccccc1Oc1ccccc1)Nc1cccc(Cl)c1Cl", "inhibition": "-5.2%"},
      {"smiles": "Clc1cccc(-c2cc3nc4c(c(N5CCN(c6cnccn6)CC5)n3n2)CCCC4)c1", "inhibition": "-5.5%"},
      {"smiles": "O=C(OCc1nnc(-c2ccccc2)o1)C12CC3CC(CC(Br)(C3)C1)C2", "inhibition": "0.4%"},
      {"smiles": "CN(Cc1ccc(Cl)cc1Cl)C(=O)CNC(=O)c1ccco1", "inhibition": "8.3%"},
      {"smiles": "CC(=O)N(C1=C(O)c2ccccc2C(=O)C1=O)C1CCCCC1", "inhibition": "-3.7%"}
    ]}
  ]
}
